Rows were chosen to be rich in hits. Some 9.2% of all compounds tested hit in one or more screens of this group.
HTT aggregate – qHTS Multiplex Assay to Identify Dual Action Probes in a Cell Model of Huntington: Aggregate Formation (GFP). AID 1688, 2009. 220,000 tested, 1.1% active. PC12 HttQ103-GFP aggregates, Acumen cytometry, 40 h. Potency, µM (doses to about 46.1 µM), for inactives: at the highest dose activity change, negative = inhibition, most hits filed as inhibitors; active = well fitted curve in the direction sought with a large enough effect; inconclusive = small, poorly fitted or top-dose-only effect, or another doubt; inactive = no such curve, though single readings can be large; an effect the other way counts as inactive or inconclusive; note: % is set by controls: 0 for no effect and ±100 for the full control effect; nearly all actives have a fitted effect of over 60% in size
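PC12 cells stably carrying ecdysone-inducible HTT exon 1 Q103–GFP were induced with tebufenozide (100 nM final) and treated with library compounds in titration. GFP aggregates in lysates were counted by laser scanning cytometry.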
HPGD block – qHTS Assay for Inhibitors of HPGD (15-Hydroxyprostaglandin Dehydrogenase); 15-hydroxyprostaglandin dehydrogenase [NAD(+)] (Homo sapiens), P15428; purified HPGD, NADH fluorescence kinetic, PGE2 substrate; Potency, µM, without a hit: at the top dose activity change, negative = inhibition, usual class: inhibitors; 150,000 tested, 4.3% active; AID 894, 2007; note: % is set by controls: 0 for no effect and ±100 for the full control effect
Target sequence (P15428 whole entry, looked up): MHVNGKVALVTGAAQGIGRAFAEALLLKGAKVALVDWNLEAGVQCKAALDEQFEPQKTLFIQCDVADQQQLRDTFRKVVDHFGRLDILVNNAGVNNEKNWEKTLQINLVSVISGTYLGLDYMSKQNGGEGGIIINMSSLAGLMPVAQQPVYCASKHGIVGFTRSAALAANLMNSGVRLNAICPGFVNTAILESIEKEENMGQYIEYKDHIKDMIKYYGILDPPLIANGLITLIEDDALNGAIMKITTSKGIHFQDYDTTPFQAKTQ
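NADH formation kinetics: reaction with 30 uM PGE2 and 1 mM NAD+ (final), 20 nM enzyme, Tris-HCl pH 8 with Tween 20, after 15 min compound preincubation at room temperature. Fluorescence change, last versus first of five reads.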
HTT ATP protect – qHTS Multiplex Assay to Identify Dual Action Probes in a Cell Model of Huntington: Cytoprotection (ATP); PC12 HTT-Q103 induced, cytoprotection, ATP luminescence, 40 h; Potency, µM (top dose mostly 56.4 µM), without a hit: cytoprotection (ATP increase), usual class: activators; 230,000 tested, 0.14% active; active = well fitted curve in the direction sought with a large enough effect; inconclusive = small, poorly fitted or top-dose-only effect, or another doubt; inactive = no such curve, though single readings can be large; an effect the other way counts as inactive or inconclusive; note: % of control where 0% means no effect; nearly all actives have a fitted effect of over 45% in size
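ATP quantification (ATPlite) reports survival of PC12 cells in which tebufenozide, 100 nM final, switches on Htt exon 1 with 103 glutamines linked to GFP; compounds are titrated.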
JMJD2E inh – qHTS Assay for Inhibitors of Human Jumonji Domain Containing 2E (JMJD2E) | 230,000 tested, 1.6% active | JMJD2E catalytic domain, FDH-coupled NADH fluorescence (FDH is formaldehyde dehydrogenase) | Potency, µM (highest dose often 57.1 µM), inactives show at the top dose activity change, negative = inhibition, actives largely listed as inhibitors | Lysine-specific demethylase 4E (Homo sapiens), B2RXH2;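 note: 0% = wells with enzyme and -100% = buffer wells without enzyme; nearly all actives have a fitted effect of over 50% in size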
Target sequence (B2RXH2 1-337 limits assumed): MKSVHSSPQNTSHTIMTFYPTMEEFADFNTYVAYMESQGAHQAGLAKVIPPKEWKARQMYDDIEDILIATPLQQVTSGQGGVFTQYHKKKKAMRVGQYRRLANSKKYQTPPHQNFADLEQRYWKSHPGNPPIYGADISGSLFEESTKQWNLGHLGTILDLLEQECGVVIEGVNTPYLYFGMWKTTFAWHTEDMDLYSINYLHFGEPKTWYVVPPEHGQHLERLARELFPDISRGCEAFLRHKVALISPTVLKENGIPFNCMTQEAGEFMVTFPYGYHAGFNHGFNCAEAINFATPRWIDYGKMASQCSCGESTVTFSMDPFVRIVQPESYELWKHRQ
Lamin A splicing – qHTS Assay for Modulators of Lamin A Splicing; AID 1487, 2009; HeLa LMNA splicing GFP/RFP minigene ratio, 48 h; Potency, µM (doses to about 46.1 µM), inactives show at the highest dose ratio change, negative = inhibition, usual class: inhibitors; 200,000 tested, 0.01% active; active = well fitted inhibition curve with a large enough effect in the signal ratio, with a control signal flat, not every such curve was filed as active; inconclusive = small, poorly fitted or top-dose-only effect, or effect the other way, or a change in a side signal; the % refers to the signal ratio; note: % is set by controls: 0 for no effect and ±100 for the full control effect
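Read-out is the ratio of GFP to DsRed2 object intensity, acquired by 488 nm laser-scanning cytometry on HeLa lamin A-EGFP minigene reporter cells. Compound incubation 48 hrs at 37 °C in Opti-MEM with 2% FBS; DMSO 0.5% final.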
ALDH1A1 inh – qHTS Assay for Inhibitors of Aldehyde Dehydrogenase 1 (ALDH1A1); Purified ALDH1A1, NADH fluorescence, propionaldehyde substrate; 220,000 tested, 7.3% active; Aldehyde dehydrogenase 1A1 (Homo sapiens), P00352; Potency, µM (top dose mostly 75.3 µM), for inactives: at the top dose activity, negative = inhibition, actives largely listed as inhibitors;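 note: plate controls were no enzyme wells and a reference inhibitor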
An asterisk follows results filed as active; [ ] = remark or other dose. Unless noted, calls come from the whole dose curve; as a rule, active = well fitted inhibition curve with a large enough effect (not every such curve was filed as active); inconclusive = small, poorly fitted or top-dose-only effect, or another doubt; inactive = no such curve, though single readings can be large or run the other way. Potency is the fitted concentration of half-maximal effect.

Results for COc1ccc(CNC(=O)CCCOc2cc(=O)n(C)c3ccccc23)cc1 ?
HTT aggregate: 17%; HPGD block: -13%; HTT ATP protect: 13%; JMJD2E inh: -1%; Lamin A splicing: -5%; ALDH1A1 inh: 8%

What do the screens show for `CCc1cc(-c2n[nH]c(=S)n2C(C)c2ccccc2)cs1` (stereo not given)?
HTT aggregate: inconclusive; HPGD block: 16µM*; HTT ATP protect: -4%; JMJD2E inh: 7%; Lamin A splicing: inconclusive; ALDH1A1 inh: 0.56µM*

What do the screens show for `COc1ccc(CCN2C(=O)CC(Sc3ncccc3C(=O)O)C2=O)cc1OC` (stereo not given)?
HTT aggregate: 1%; HPGD block: -12%; HTT ATP protect: 3%[0.074 µM]; JMJD2E inh: 3%; Lamin A splicing: -18%; ALDH1A1 inh: 3.5µM*

What do the screens show for `c1cncc(-c2nc(N3CCOCC3)c3ccccc3n2)c1`?
HTT aggregate: 0.89µM*; HPGD block: -30%; HTT ATP protect: -7%; JMJD2E inh: -4%; Lamin A splicing: -18%; ALDH1A1 inh: inconclusive

What do the screens show for `O=S(=O)(NC1CC1)c1ccc(S(=O)(=O)N2CCCc3ccccc32)cc1`?
HTT aggregate: 11µM*; HPGD block: -4%; HTT ATP protect: 23%[10 µM]; JMJD2E inh: 1%; Lamin A splicing: inconclusive; ALDH1A1 inh: inconclusive

How did O=C(NNc1cccc(Cl)c1)c1cccnc1Oc1ccccc1 do in these assays?
HTT aggregate: -8%[9.22 µM]; HTT ATP protect: -3%[10 µM]; JMJD2E inh: -20%; ALDH1A1 inh: inconclusive

What do the screens show for `COc1cccc(-c2csc(N3CCN(C(=O)Nc4ccccc4Cl)CC3)n2)c1`?
HTT aggregate: 6%[9.22 µM]; HTT ATP protect: 15%[10 µM]; JMJD2E inh: 2%; Lamin A splicing: inconclusive; ALDH1A1 inh: 22µM*

How did O=C(COC(=O)C1CCC1)NCc1ccccc1Cl do in these assays?
HTT aggregate: -9%; HPGD block: 8.9µM*; HTT ATP protect: -6%[10 µM]; JMJD2E inh: 1%; Lamin A splicing: 3%; ALDH1A1 inh: inconclusive

How did CN(C)CCCN(C(=O)CCOc1ccccc1)c1nc2c(F)cccc2s1 do in these assays?
HTT aggregate: 13µM*; HTT ATP protect: -176%; JMJD2E inh: 2%; ALDH1A1 inh: 3.2µM*

Results for Cc1ccc(S(=O)(=O)O[C@H]2C[C@@H](C(C)(C)C)CC[C@@H]2c2ccccc2)cc1 ?
HTT ATP protect: 10%[10 µM]

How did O=C(COC(=O)Cc1ccccc1F)Nc1ccc(Cl)cn1 do in these assays?
HTT aggregate: -4%; HTT ATP protect: -19%; JMJD2E inh: -3%; Lamin A splicing: inconclusive; ALDH1A1 inh: 13µM*

What do the screens show for `CCSc1nnc(-c2ccc(Cl)cc2Cl)o1`?
HTT aggregate: 2%; HPGD block: 14µM*; HTT ATP protect: -20%; JMJD2E inh: 3%; Lamin A splicing: 5%; ALDH1A1 inh: inconclusive

How did O=P(O)(O)CP(=O)(O)O do in these assays?
HTT aggregate: -4%; HPGD block: -6%; HTT ATP protect: -1%[10 µM]; JMJD2E inh: 0.35µM*; Lamin A splicing: 12%; ALDH1A1 inh: 4%

Results for COc1ccc(NC(=S)Nn2cnnc2)cc1OC ?
HTT aggregate: -16%; HTT ATP protect: -11%; JMJD2E inh: -17%; Lamin A splicing: 14%[46 µM]; ALDH1A1 inh: 4µM*

What do the screens show for `CCCCn1c(CN2CCN(c3cccc(Cl)c3)CC2)nc2c1c(=O)n(C)c(=O)n2C`?
HTT aggregate: -14%; HPGD block: -21%; HTT ATP protect: -5%[0.074 µM]; JMJD2E inh: inconclusive; Lamin A splicing: inconclusive; ALDH1A1 inh: 16µM*

Results for O=C(O)CSc1nc2c(cnn2-c2ccccc2)c(=O)n1-c1ccc(Br)cc1 ?
HTT aggregate: 7%; HPGD block: 14µM*; JMJD2E inh: -3%; Lamin A splicing: -6%; ALDH1A1 inh: -6%

What do the screens show for `O=C(NCc1cccnc1)c1cccnc1-c1nc2ccccc2s1`?
HTT aggregate: -4%; HPGD block: -18%; HTT ATP protect: -10%; JMJD2E inh: inconclusive; Lamin A splicing: -4%; ALDH1A1 inh: 20µM*

What do the screens show for `COC(=O)c1cc(NS(=O)(=O)c2ccc(NCc3cccnc3)c([N+](=O)[O-])c2)cc(C(=O)OC)c1`?
HTT aggregate: 0%; HPGD block: -22%; HTT ATP protect: -4%[10 µM]; JMJD2E inh: -4%; Lamin A splicing: -1%; ALDH1A1 inh: 12%

Results for CCCCCCCCNC(=O)/C(C#N)=C/c1ccc2c(c1)OCCO2 ?
HTT aggregate: 14%; HPGD block: inconclusive; HTT ATP protect: -4%[10 µM]; JMJD2E inh: 6%; Lamin A splicing: -6%; ALDH1A1 inh: inconclusive

What do the screens show for `Cc1cccc(-n2ncc3c(N4CCCCCC4)ncnc32)c1`?
Lamin A splicing: -23%[46 µM]

Results for COc1ccc(S(=O)(=O)N(C)C)cc1NCC(=O)Nc1cccc(C#N)c1 ?
HTT aggregate: 23%; JMJD2E inh: inconclusive; ALDH1A1 inh: 20µM*

What do the screens show for `O=C=Nc1ccc(Cl)c(Cl)c1`?
HPGD block: -10%; HTT ATP protect: -176%; ALDH1A1 inh: -9%

Results for COc1ccc(-n2cnc3cc(C(=O)NC4CCCCCC4)ccc32)cc1 ?
Lamin A splicing: 7%[46 µM]

What do the screens show for `Cc1cc(C=O)c(C)n1-c1ccc(Cl)c(C(=O)O)c1`?
HTT aggregate: -8%; JMJD2E inh: -21%; ALDH1A1 inh: inconclusive

How did COc1ccc(NC(=O)Nc2ccc3c(c2)CCC3)cc1OC do in these assays?
HTT aggregate: -10%[9.22 µM]; HTT ATP protect: -29%[1.9 µM]; JMJD2E inh: -4%; ALDH1A1 inh: 4%

How did O=C(N/C=C\c1ccccc1)NCc1ccc(Cl)cc1 do in these assays?
HTT aggregate: -4%; HPGD block: -3%; HTT ATP protect: -11%; JMJD2E inh: -12%; Lamin A splicing: inconclusive; ALDH1A1 inh: inconclusive

What do the screens show for `Cc1ccc(/C=N/N2CCN(c3ccccn3)CC2)o1`?
HTT aggregate: -3%[9.22 µM]; HTT ATP protect: 12%[10 µM]; JMJD2E inh: -4%
